From PubChem
An excerpt weighted towards active compounds, which were near 3.6% of everything screened.
B2AR arrestin ag: qHTS assay of beta-arrestin-biased ligands of beta2-adrenergic receptor: NCGC Sytravon Library Screen; Beta-2 adrenergic receptor (Homo sapiens), P07550; HTLA Tango cells, beta-arrestin recruitment, luciferase luminescence, 18 h; Potency, µM (top dose mostly 46.1 µM), most hits filed as activators; 44,000 tested, under 10 active; AID 1347077, 2019
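Tango cells expressing recombinant beta2-AR and beta-arrestin were treated with compounds (up to 46 microM titration) in DMEM with 1% FBS for 18 hr at 37 degrees C. Beta-arrestin recruitment drove tTA-dependent luciferase, read by luminescence; curves were fitted and classed.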
GALK inhibitor: qHTS Assay for Inhibitors of Human Galactokinase (GALK): NCGC Sytravon Library Screen | 44,000 tested, under 10 active | P51570 | AID 1347072, 2019 | Potency, µM (top dose mostly 57.5 µM), hits mostly inhibitors | recombinant GALK, Kinase-Glo ATP luminescence, 1 h
Target sequence (P51570 whole entry, looked up): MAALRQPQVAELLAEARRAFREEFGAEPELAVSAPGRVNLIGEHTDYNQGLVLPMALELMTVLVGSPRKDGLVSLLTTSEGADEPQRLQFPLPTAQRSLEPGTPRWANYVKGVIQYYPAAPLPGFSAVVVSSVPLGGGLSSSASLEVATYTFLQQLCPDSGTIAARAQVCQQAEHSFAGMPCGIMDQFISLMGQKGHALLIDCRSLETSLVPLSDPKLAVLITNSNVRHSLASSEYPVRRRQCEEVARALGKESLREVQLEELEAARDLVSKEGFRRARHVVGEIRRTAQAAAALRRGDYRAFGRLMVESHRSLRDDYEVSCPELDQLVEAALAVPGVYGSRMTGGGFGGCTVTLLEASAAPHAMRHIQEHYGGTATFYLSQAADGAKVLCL
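Human GALK (5 nM) was incubated with 35 uM ATP and 100 uM galactose in 20 mM HEPES pH 8.0 with MgCl2, NaCl, DTT and BSA for 1 h at room temperature. Remaining ATP was measured by Kinase-Glo Plus luminescence.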
NTMT1 inh: Primary qHTS for Inhibitors of N-terminal methyltransferase 1 (NTMT1): MTaseGlo Assay; Potency, µM (top dose mostly 114 µM), usual class: inhibitors; NTMT1 MTase-Glo SAH luminescence, purified enzyme; AID 1645870, 2021; N-terminal Xaa-Pro-Lys N-methyltransferase 1 (Homo sapiens), Q9BV86; 59,000 tested, 2.5% active; also: nearly all actives have a fitted effect of over 65% in size
Target sequence (Q9BV86 whole entry, looked up): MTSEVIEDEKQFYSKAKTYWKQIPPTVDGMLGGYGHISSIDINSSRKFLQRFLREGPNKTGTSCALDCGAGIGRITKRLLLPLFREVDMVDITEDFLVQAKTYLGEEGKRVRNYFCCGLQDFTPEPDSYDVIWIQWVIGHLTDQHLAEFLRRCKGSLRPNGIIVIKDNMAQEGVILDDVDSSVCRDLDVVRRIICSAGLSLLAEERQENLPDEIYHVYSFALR
DRV1 agonist: qHTS for Agonists of Human Resolvin D1 Receptor DRV1. Probable G-protein coupled receptor 32 (Homo sapiens), O75388. CHO-K1 GPR32 beta-arrestin PathHunter luminescence, 90 min; zero percent set by DMSO-only wells. activation, % at 76.9 µM. 48,000 tested, 2.5% active;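 active = activation of at least 60% and not above a set upper limit, about 1 call in 100 departs from these limits; inconclusive = activation of 40% to 60%, or above that upper limit; inactive = activation under 40%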
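Readings come from a cell-based beta-arrestin complementation format: CHO-K1 GPR32 stable cells (2,500/well) treated 90 min with compounds, then beta-Gal substrate added for 1 h before chemiluminescence imaging.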
GALC G270D act: A Novel Cell-Based Assay to Identify Small Molecules for B -Galactocerebrosidase; 45,000 tested, 0.1% active; Potency, µM (series often up to 57.5 µM), usual class: activators; P54803; 145M-Twi-hGALC-G270D cells (Twitcher mouse brain line with human GALC G270D), HMU-beta-Gal fluorescence, 48 h; also: nearly all actives have a fitted effect of over 65% in size
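Mutant human GALC (G270D), stably expressed in a Twitcher mouse brain cell line lacking endogenous GALC, is measured in live-treated cells via 6-hexadecanoylamino-4-methylumbelliferyl-β-galactoside hydrolysis (0.1 mM final, pH 5.2) with fluorescent detection.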
TSG101-PTAP inh: qHTS Validation Assay for Inhibitors of HIV-1 Budding by Blocking the Interaction of PTAP/TSG101: Sytravon Library Screen; Fluorescence polarization, FITC-PTAP peptide/Tsg101, 20 min; Tumor susceptibility gene 101 protein (Homo sapiens), Q99816; 44,000 tested, under 10 active; AID 1347069, 2019; Potency, µM (doses to about 115 µM), most hits filed as inhibitors
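Fluorescence polarization binding of Tsg101 binding domain (10 uM final) to FITC-labeled PTAP-motif peptide (50 nM final) in HEPES pH 7.5/NaCl/Tween 20/EDTA/TCEP buffer; 20 min at r.t. Actives by curve class, <25 µM, efficacy <60% inhibition.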
A number is an active result; - = inactive; ? = inconclusive; . = not tested or not shown; ! = a repeat was not active. Unless noted, calls follow the shape of the dose curve; as a rule, active = well fitted curve in the direction sought with a large enough effect; inconclusive = small, poorly fitted or top-dose-only effect, or another doubt; inactive = no such curve, though single readings can be large; an effect the other way counts as inactive or inconclusive.

SMILES	B2AR arrestin ag	GALK inhibitor	NTMT1 inh	DRV1 agonist	GALC G270D act	TSG101-PTAP inh
CC(=O)c1cccc(NC(=O)CCCN2C(=O)COc3ccc(C)cc32)c1	-	-	79.4µM	-	-	-
COc1ccc(-c2noc(CSc3nc(N)cc(=O)[nH]3)n2)cc1	-	-	-	98	-	-
COC(=O)Cc1c(C)c2ccc3c(c2oc1=O)CN(Cc1ccc(Cl)cc1)CO3	-	-	-	-	25.1µM	-
Cc1cc(C)c(Cn2c(CCNC(=O)c3ccco3)nc3ccccc32)c(C)c1	-	-	.	68.2	.	-
OC[C@H]1O[C@@H](Oc2cc(O)cc(-c3cc4ccc(O[C@@H]5O[C@H](CO)[C@@H](O)[C@H](O)[C@H]5O)cc4o3)c2)[C@H](O)[C@@H](O)[C@@H]1O	.	.	-	.	.	.
Cc1ccc(C2C=C(c3ccccc3)Nc3nc(NS(=O)(=O)c4ccc(C)cc4)nn32)cc1 (stereo not drawn)	-	-	-	94	-	-
CCc1nnc2c(Nc3ccccc3Br)nc3ccccc3n12	-	-	-	-	-	-
Cc1cc(C(=O)Nc2cccc(C(=O)Nc3cccc(C(F)(F)F)c3)c2)on1	.	.	-	.	.	.
N#C/C(=C\c1ccc(-c2ccc(Cl)c(C(=O)O)c2)o1)c1nc2ccccc2[nH]1	-	-	?	-	-	-
O=C(O)C[C@H](O)C[C@H](O)/C=C/c1c(C2CC2)nc2ccccc2c1-c1ccc(F)cc1	.	.	40µM!	.	.	.
CC(C)(O)[C@H]1CC[C@@](C)([C@H]2[C@@H](O)C[C@@]3(C)[C@@H]4C[C@H](O[C@@H]5O[C@H](CO)[C@@H](O)[C@H](O)[C@H]5O)[C@H]5C(C)(C)[C@@H](O[C@@H]6OC[C@@H](O)[C@H](O)[C@H]6O)CC[C@@]56C[C@@]46CC[C@]23C)O1	.	.	-	.	.	.
CCc1cccc(NC(=O)Cn2c(=O)n(CC(=O)NCCc3ccccc3)c(=O)c3ccccc32)c1	-	-	-	81.2	-	-
O=C(Nc1ccc(Cl)c(Cl)c1)Nc1ccnc(-c2ccncc2)n1	.	.	-	.	.	.
O=S(=O)(NCc1ccc(F)cc1)c1ccc2[nH]c3c(c2c1)CCCC3	-	-	?	118	-	-
CC(C)n1c(=O)cc(N[C@@H](C)c2ccccc2)[nH]c1=O	.	.	-	.	.	.
CCCC(CCC)C(=O)NCc1ccc2c(cnn2-c2ccccc2OC)c1	.	.	-	.	.	.
COc1ccc(Cn2c(CO)cnc2SCc2ccccc2C)cc1	-	-	-	-	-	-
CC(=O)c1cccc(NC(=O)c2sc3nc4c(cc3c2N)CCCC4)c1	-	-	?	?	-	-
O=C(/C=C/c1ccc(O)cc1)OCC1OC(O)C(OC2OC(CO)C(O)C(O)C2O)C(O)C1O (stereo not drawn)	.	.	-	.	.	.
CC(C)(O)c1ccn2c(-c3ccc(F)c(-c4ccc(F)cc4C#N)c3)cnc2c1F	.	.	-	.	.	.
Cc1cc(C)cc(NC(=O)Nc2ccc3nc(N4CCN(C)CC4)cc(C)c3c2)c1	-	-	-	-	17.8µM	-
Cn1cc(-c2ccc(S(=O)(=O)n3ccc(/C=C/C(=O)Nc4ccccc4N)c3)cc2)cn1	.	.	-	.	.	.
CCOc1ccc(NC(=O)Cn2c(=O)oc3cc(S(=O)(=O)N4CCC(C)CC4)ccc32)cc1	-	-	-	117	-	-
O=c1[nH]nc2c3c(cccc13)NC(CN1Cc3ccccc3C1)=N2	.	.	-	.	.	.
CCc1nnc2c(Nc3ccc(N(CC)CC)cc3C)nc3ccccc3n12	-	-	89µM	-	-	-
SMILES	B2AR arrestin ag	GALK inhibitor	NTMT1 inh	DRV1 agonist	GALC G270D act	TSG101-PTAP inh
O=C(/C=C/c1cn(CC(O)CN2CCCCCC2)c2ccccc12)c1ccccc1 (stereo not drawn)	-	-	?	-	?	-
c1ccc2c(-c3cnn4cc(-c5ccc(N6CCNCC6)cc5)cnc34)ccnc2c1	.	.	56µM!	.	.	.
COc1ccc(C2CC(=O)c3c([nH]c(C(=O)OC4CCCCCC4)c3C)C2)cc1OC (stereo not drawn)	-	-	89µM	-	-	-
CC[C@]1(O)CC2CN(CCc3c([nH]c4ccccc34)[C@@](C(=O)OC)(c3cc4c(cc3OC)N(C)[C@H]3[C@@](O)(C(=O)OC)[C@H](OC(C)=O)[C@]5(CC)C=CCN6CC[C@]43[C@@H]65)C2)C1 (stereo partly drawn)	.	.	44.7µM!	.	.	.
Cc1ccc(-c2ccc(CCC(=O)O)n2-c2cccc(O)c2)cc1	-	-	79µM	-	-	-
CCc1ccc(NC(=O)CSc2nc(-c3ccccc3)c(C#N)c(=O)[nH]2)cc1	-	-	-	-	-	-
Cc1ccc(NS(=O)(=O)c2ccc(-n3cccn3)cc2)cc1Cl	-	-	-	73.2	-	-
CC(CNC(=O)c1cnn(-c2ccc(F)cc2)c1-n1cccc1)c1ccccc1 (stereo not drawn)	-	-	79µM	-	-	-
COC(=O)N(CC(=O)O)Cc1cccc(OCc2nc(-c3ccc(Cl)cc3)oc2C)c1	.	.	-	.	.	.
Cn1c(=O)n(C)c2cc(N3CCCC3)c(NC(=O)Nc3ccccc3)cc21	-	-	?	-	-	-
CCOC(=O)c1cnc2c(ccc3ccccc32)c1Nc1ccccc1OC	-	-	-	85	-	-
COc1ccc(NC(=O)c2ccco2)cc1NC(=O)COc1ccccc1Cl	-	-	-	64.3	-	-
COCC(=O)NCCc1nc2ccccc2n1CCOc1ccc(C)cc1	.	.	-	.	.	.
COc1ccc2c(c1O)OC(C)(C)c1c-2ccc2c1C(=O)N(c1ccc(C(=O)c3ccccc3)cc1)C2=O	.	.	-	.	.	.
CCOC(=O)c1[nH]c(C)c(C(=O)NCc2cccc(OC)c2)c1C	-	-	-	61.0	-	-
CCOC(=O)c1[nH]c(C)c(C(=O)NCc2ccc(F)cc2)c1C	-	?	-	-	-	-
Cc1ccc(NC(=O)C2CCCN(S(=O)(=O)c3c(C)n[nH]c3C)C2)cc1Cl (stereo not drawn)	-	-	?	-	-	-
NC(=O)c1c(-c2ccccc2)no[n+]1[O-]	.	.	-	.	.	.
C[n+]1c2cc(N)ccc2cc2ccc(N)cc21 (tested in a mixture with another compound)	.	.	40µM	-	-	.
Cc1ccc(Cn2c(C(=O)O)c(CNCc3cccs3)c3ccc(C)cc32)cc1	-	-	-	111	-	-
CCc1ccc(C(=O)c2cn(CC(=O)Nc3cc(F)ccc3F)c3nc(C)ccc3c2=O)cc1	-	-	-	-	3.98µM	-
CCOC(=O)[C@H](CCc1ccccc1)N[C@@H](C)C(=O)N1C2CCCCC2C[C@H]1C(=O)O (stereo partly drawn)	.	.	-	.	.	.
